“And” between values parts separate entries of the source, which are not always exact repeats. Equal entries are not always repeated. Inconclusive results are not listed. Where a call stands in place of a potency, no number is given. The source made the active and inactive calls. The call rests on the fitted dose curve; in most records, active means well fitted inhibition curve with a large enough effect; inconclusive means small, poorly fitted or top-dose-only effect; inactive means flat fitted curve, though single readings scatter.
experiment: Secondary Assay for lipid storage modulators: Cytotoxcity for probe SAR; settings: Drosophila S3 cells viability, CellTiter-Glo luminescence, 24 h, with oleic acid added (1 µL, 400 µM); series mostly up to 46.1 µM
How it was run: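 CellTiter-Glo luminescence read after 24 h at 24 degrees C; embryonic Drosophila S3 cells (5,000/well) were co-treated with oleic acid (400 uM stock) and a range of compound concentrations.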

Row | SMILES | Potency
1 | CCOc1ccc(CCNC(C)=O)cc1OCC | inactive
2 | CCOc1ccc(NC(=O)NC2(C(=O)N3CCCCC3)CCCCC2)cc1 | inactive
3 | CCn1c(C(=O)NCCc2ccc(OC)c(OC)c2)cc2sc(Cl)cc21 | inactive
4 | CC1=C(C(=O)NC2CCCc3c2cnn3-c2ccc(F)cc2F)OCCO1 (stereo not drawn) | 0.996 µM (active)
5 | O=C(NC1CCCc2c1cnn2-c1ccc(F)cc1F)c1cnccn1 (stereo not drawn) | 3.97 µM (active)
6 | Cc1sc(NC(=O)Cc2cccs2)nc1-c1ccccc1 | inactive
7 | Cc1ccc(-c2cnc(SCC(=O)Nc3nc(C)cs3)n2Cc2ccco2)cc1 | inactive
8 | CCc1sc(NC(=O)Cc2cccs2)nc1-c1ccccc1 | inactive
9 | CCOC(=O)C1CCN(C(=O)C2(NC(=O)Nc3ccccc3Cl)CCCCC2)CC1 | inactive
10 | CCOc1ccc(CCNC(=O)c2cccc(C(=O)c3ccccc3)c2)cc1OCC | inactive
11 | O=C(NC1CCCc2c1cnn2-c1ccc(F)cc1F)c1ccncc1 (stereo not drawn) | 1.41 µM (active)
12 | O=C(c1cc2sccc2n1Cc1ccccc1)N(CCc1ccc(O)c(O)c1)Cc1ccccc1 | inactive
13 | O=C(Cc1cccs1)Nc1nc(-c2ccc(F)cc2)cs1 | inactive
14 | Cc1ccc(NC(=O)c2ccc(CN3CCN(C)CC3)cc2)cc1Nc1nc(-c2cccnc2)cs1 | inactive
15 | CCOC(=O)C1CCN(C(=O)C2(NC(=O)Nc3ccc(F)cc3F)CCCCC2)CC1 | inactive
16 | O=C(Nc1cccc2c1cnn2-c1ccc(F)cc1)c1ccccn1 | 0.888 µM (active)
17 | O=C(NC1CCCc2c1cnn2-c1ccc(F)cc1F)c1cccc(=O)[nH]1 (stereo not drawn) | 2.81 µM (active)
18 | O=C(NC1CCCc2c1cnn2-c1ccc(F)cc1F)c1cccs1 (stereo not drawn) | 8.88 µM (active)
19 | COc1ccc(Cl)cc1NC(=S)N1CCN(c2ccccc2F)CC1 | inactive
20 | COc1ccc(Cl)cc1NC(=S)N1CCN(c2ccc(F)cc2)CC1 | inactive
21 | O=C(NC1CCCc2c1cnn2-c1ccccc1F)c1ccc2ncccc2c1 (stereo not drawn) | 2.23 µM (active)
22 | CCOC(=O)C1CCN(C(C)C(=O)NC(=O)NC2CCCCC2)CC1 (stereo not drawn) | inactive
23 | CCn1c(C(=O)NCCc2ccc(OC)c(OC)c2)cc2sccc21 | inactive
24 | CCOc1ccc(CCNC(=O)C2CCCCC2)cc1OCC | inactive
25 | CCOc1ccc(CCNC(=O)C2=C(C)OCCO2)cc1OCC | inactive
26 | O=C(NCCc1ccc(O)c(O)c1)c1cc2sccc2[nH]1 | inactive
27 | O=C(NC1CCCc2c1cnn2-c1ccc(F)cc1F)c1ccccn1 (stereo not drawn) | 9.96 µM (active) and 8.88 µM (active)
28 | O=C(NC1CCCc2c1cnn2-c1ccc(F)cc1F)c1ccc2cc[nH]c2c1 (stereo not drawn) | 22.3 µM (active)

From PubChem BioAssay AID488908 (National Center for Advancing Translational Sciences (NCATS), 2010)
